Laboratory results as given in PubChem BioAssay (NCI).
This is part of a sample that, as a whole, favours compounds with a hit. Of some 83,000 tested, about 20% had one in any assay.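 Method: cells in 96-well plates; compound added at one concentration; 48 h incubation; percent growth measured; values under 10 scored active.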 Values without a mark were called inactive. Calls of active or inactive are those of the source.

tested on: SR leukemia; experiment: NCI-60 one-dose screen, 48 h (100 = growth as untreated, 0 = no growth, -100 = all killed); details: 10 µM unless noted

Compound | growth
COc1cc2nc(-c3ccc(Cl)cc3)cc(OCCCN3CCOCC3)c2cc1OC | 12.9%
COc1ccc(NC(N)=NCCCOc2ccc(F)cc2)cc1 | 93.6%
COC(=O)CNC(=O)[C@]12CCC(C)(C)C[C@H]1C1=CC[C@@H]3[C@@]4(C)Cc5c([nH]c6ccccc56)C(C)(C)[C@@H]4CC[C@@]3(C)[C@]1(C)CC2 | 83.3%
C[C@H]1[C@H](C)CC[C@]2(C(=O)Nc3ccc4ncccc4c3)CC[C@]3(C)C(=CC[C@@H]4[C@@]5(C)CCCNC(C)(C)[C@@H]5CC[C@]43C)[C@H]12 | -49.2% (active)
COc1cc(NC(C)CCCNC(=O)CCC(=O)NCCCNCCCCCCCCCCNCCCNC(=O)CCC(=O)NCCCC(C)Nc2cc(OC)cc3cccnc23)c2ncccc2c1 (stereo unspecified) | 92% [8 µM]
CCCCCN1C=C/C(=C\C(=O)n2ccc3ccccc32)c2ccccc21 | 82.8%
Cc1cc2nc3c4ccc(Br)cc4n(CCN(C)C)c3nc2cc1C | -2.61% (active)
CC1(C)CC(=O)C2=C(C1)N(c1ccc(F)cc1F)C(N)=C(C#N)C2c1cc(Br)ccc1F (stereo unspecified) | 31%
C[C@H]1[C@H](C)CC[C@]2(C(=O)NCC#CCN3CCN(C)CC3)CC[C@]3(C)C(=CC[C@@H]4[C@@]5(C)Cc6c([nH]c7ccccc67)C(C)(C)[C@@H]5CC[C@]43C)[C@H]12 | 4.29% (active)
COc1cc2nc(-c3ccc(C(F)(F)F)cc3)cc(OCCCN3CCOCC3)c2cc1OC | 16.5%
O=C1c2c(c3c4cccc(F)c4[nH]c3c3ccc4ccccc4c23)C(=O)N1O | 7.28% (active)
O=C1OC(Cc2ccccc2)C1c1ccccc1 (stereo unspecified) | 104%
COc1cccc(/C=N/NC(=O)c2cnn3c2NC(c2ccccc2)C3)c1Oc1ccccc1 (stereo unspecified) | 43.1%
COc1ccc(NC(=O)c2cc(NCc3cc(O)ccc3O)ccc2O)cc1 | 39.3%
COc1cc2nc(-c3ccc(Cl)cc3)cc(OCCCN3CCCC3)c2cc1OC | 14.5%
COc1ccc(C/C(=C(\C)c2ccc(OCCN3CCCC3)cc2)c2ccc(OCCN3CCCC3)cc2)cc1 | -32.6% (active)
COc1cc(NC(C)CCCNC(=O)CCC(=O)NCCCNCCCCCCCCNCCCNC(=O)CCC(=O)NCCCC(C)Nc2cc(OC)cc3cccnc23)c2ncccc2c1 (stereo unspecified) | 107%
COc1ccc(Cc2cnc(NC(=O)c3ccc4c(c3)OCCO4)s2)cc1 | 3.32% (active)
CC(=O)N1c2ccccc2NC2=C(C(=O)NC2(C)C)C1c1ccco1 (stereo unspecified) | 29.1%
O=S(=O)(NCCNc1nccc(-c2c(-c3cccc(F)c3)nc3sccn23)n1)c1ccc(Cl)cc1 | 40.6%
CC(Sc1nc2sc3c(c2c(=O)n1-c1ccc(Cl)cc1)CCCC3)C(=O)Nc1nc(-c2ccc(Br)cc2)cs1 (stereo unspecified) | 97.6%
C[C@@H](Nc1ncnc2ccc(-c3cnc(N)nc3)cc12)c1ccc(F)cc1 | 85.3%
CC1(C)CC[C@]23CC[C@]4(C)[C@H](CC[C@@H]5[C@@]6(C)CCCNC(C)(C)[C@@H]6CC[C@]54C)[C@H]2[C@H]1OC3 | -30.2% (active)
COc1ccc(C(=O)c2nc3ccccc3n2CC(=O)c2ccc(Cl)cc2)cc1 | 16.7%

tested on: RPMI-8226 leukemia; experiment: as above; details: 10 µM unless noted

Compound | growth
CCCCCN1C=C/C(=C\C(=O)N(C)c2ccc(Oc3ccccc3)cc2)c2ccccc21 | 68.6%
CNC(=O)c1cncc(Cn2nc(C)c(NC(=O)c3ccc(COc4ccc(C(F)(F)F)cc4C)cc3)c2C)c1 | 42.7%
Nc1c(C(=O)Nc2ccnc3ccccc23)sc2nc3c(cc12)CN(Cc1ccccc1)CC3 | 38.8%
CC1=C(C(=O)/C=C/c2ccc(N(C)C)cc2)C(c2ccccc2)NC(=S)N1 (stereo unspecified) | 101%
Nc1nc(Nc2ccccc2SSc2ccccc2Nc2nc(N)nc(-c3cccs3)n2)nc(-c2ccsc2)n1 | 71.9%
COc1cc2c(cc1OC)C(=O)/C(=C/c1cc(C)c(O)c(C)c1)S2 | 21.6%
COc1cc2c(=O)n(CCCN(C)C)c3c4cc5c(cc4ccc3c2cc1OC)OCO5 | 6.97% (active)
CCN(CC)CC[n+]1cc2cc(OC)c(OC)cc2c2ccc3cc4c(cc3c21)OCO4 | -32.7% (active)
O=C(Nc1ccc(NC(=O)c2cc(=O)[nH]c3ccccc23)cc1)Nc1cccc(Cl)c1 | 96.3%
COc1ccc(/C=C2\Oc3cc(OCCCN4CCCCC4)ccc3C2=O)cc1OC | 90.6%
Cc1nc(N)nc(N[C@@H](C)c2nc3cccc(NCc4ccc(C(=O)NO)cc4)c3c(=O)n2-c2ccccc2)n1 | 17.2%
Cc1ccc(/C=N/NC(=O)CSc2nc3ccccc3c(=O)n2Cc2ccc(S(N)(=O)=O)cc2)cc1 | 95.1%
COc1cc(/C(C)=C(\c2ccc(Cl)cc2)c2ccc(OCCN3CCCC3)cc2)ccc1F | 14.7%
COc1cc2nc(-c3ccc(Cl)cc3)cc(OCCCN3CCOCC3)c2cc1OC | 20.4%
COc1ccc(NC(N)=NCCCOc2ccc(F)cc2)cc1 | 86%
COC(=O)CNC(=O)[C@]12CCC(C)(C)C[C@H]1C1=CC[C@@H]3[C@@]4(C)Cc5c([nH]c6ccccc56)C(C)(C)[C@@H]4CC[C@@]3(C)[C@]1(C)CC2 | 77%
C[C@H]1[C@H](C)CC[C@]2(C(=O)Nc3ccc4ncccc4c3)CC[C@]3(C)C(=CC[C@@H]4[C@@]5(C)CCCNC(C)(C)[C@@H]5CC[C@]43C)[C@H]12 | -42.3% (active)
COc1cc(NC(C)CCCNC(=O)CCC(=O)NCCCNCCCCCCCCCCNCCCNC(=O)CCC(=O)NCCCC(C)Nc2cc(OC)cc3cccnc23)c2ncccc2c1 (stereo unspecified) | 52.9% [8 µM]
CCCCCN1C=C/C(=C\C(=O)n2ccc3ccccc32)c2ccccc21 | 73.7%

Compound | growth
Cc1cc2nc3c4ccc(Br)cc4n(CCN(C)C)c3nc2cc1C | -30.4% (active)
CC1(C)CC(=O)C2=C(C1)N(c1ccc(F)cc1F)C(N)=C(C#N)C2c1cc(Br)ccc1F (stereo unspecified) | 80.6%
C[C@H]1[C@H](C)CC[C@]2(C(=O)NCC#CCN3CCN(C)CC3)CC[C@]3(C)C(=CC[C@@H]4[C@@]5(C)Cc6c([nH]c7ccccc67)C(C)(C)[C@@H]5CC[C@]43C)[C@H]12 | 67%
COc1cc2nc(-c3ccc(C(F)(F)F)cc3)cc(OCCCN3CCOCC3)c2cc1OC | 10.8%
O=C1c2c(c3c4cccc(F)c4[nH]c3c3ccc4ccccc4c23)C(=O)N1O | 0.257% (active)
O=C1OC(Cc2ccccc2)C1c1ccccc1 (stereo unspecified) | 109%
COc1cccc(/C=N/NC(=O)c2cnn3c2NC(c2ccccc2)C3)c1Oc1ccccc1 (stereo unspecified) | 100%
COc1ccc(NC(=O)c2cc(NCc3cc(O)ccc3O)ccc2O)cc1 | 49.5%
COc1cc2nc(-c3ccc(Cl)cc3)cc(OCCCN3CCCC3)c2cc1OC | 20.2%
COc1ccc(C/C(=C(\C)c2ccc(OCCN3CCCC3)cc2)c2ccc(OCCN3CCCC3)cc2)cc1 | -20.6% (active)
COc1cc(NC(C)CCCNC(=O)CCC(=O)NCCCNCCCCCCCCNCCCNC(=O)CCC(=O)NCCCC(C)Nc2cc(OC)cc3cccnc23)c2ncccc2c1 (stereo unspecified) | 53.5%
COc1ccc(Cc2cnc(NC(=O)c3ccc4c(c3)OCCO4)s2)cc1 | 15.8%
CC(=O)N1c2ccccc2NC2=C(C(=O)NC2(C)C)C1c1ccco1 (stereo unspecified) | 63.1%
O=S(=O)(NCCNc1nccc(-c2c(-c3cccc(F)c3)nc3sccn23)n1)c1ccc(Cl)cc1 | 59.4%
CC(Sc1nc2sc3c(c2c(=O)n1-c1ccc(Cl)cc1)CCCC3)C(=O)Nc1nc(-c2ccc(Br)cc2)cs1 (stereo unspecified) | 102%
C[C@@H](Nc1ncnc2ccc(-c3cnc(N)nc3)cc12)c1ccc(F)cc1 | 83.6%
CC1(C)CC[C@]23CC[C@]4(C)[C@H](CC[C@@H]5[C@@]6(C)CCCNC(C)(C)[C@@H]6CC[C@]54C)[C@H]2[C@H]1OC3 | -29.7% (active)
COc1ccc(C(=O)c2nc3ccccc3n2CC(=O)c2ccc(Cl)cc2)cc1 | -17.4% (active)
